Results filed as inconclusive are left out. The source made the active and inactive calls. How the source made its calls: active means hit-call score of the fitted dose curve at least 0.9, where 1 is the maximum; inconclusive means response in the unintended direction; inactive means score below 0.9.
The compounds below were run against human RAR-related Orphan Receptor beta (RORb), RORB (gene 6096) (UniProt Q92753) (assay: ATG_RORb_TRANS: Attagene TRANS-FACTORIAL HepG2 Assay for human RAR-related Orphan Receptor beta (RORb) (AID 2283010)).
Chain of human RAR-related Orphan Receptor beta (RORb), RORB (gene 6096) (Q92753 whole entry, looked up): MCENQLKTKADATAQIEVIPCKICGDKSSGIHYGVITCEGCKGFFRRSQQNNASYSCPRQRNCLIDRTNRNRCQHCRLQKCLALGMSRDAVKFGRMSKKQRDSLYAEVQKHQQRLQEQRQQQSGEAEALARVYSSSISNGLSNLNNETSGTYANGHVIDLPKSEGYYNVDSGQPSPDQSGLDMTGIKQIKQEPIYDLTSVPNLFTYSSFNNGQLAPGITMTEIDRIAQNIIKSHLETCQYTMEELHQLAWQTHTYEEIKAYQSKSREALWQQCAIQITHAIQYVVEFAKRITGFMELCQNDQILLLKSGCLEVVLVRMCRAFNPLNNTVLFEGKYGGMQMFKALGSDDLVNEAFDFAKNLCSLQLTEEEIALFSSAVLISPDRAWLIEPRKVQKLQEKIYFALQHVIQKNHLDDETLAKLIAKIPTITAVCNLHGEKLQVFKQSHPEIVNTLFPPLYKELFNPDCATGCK
Protocol: ATG_TRANS is a cell-based, multiplexed-readout assay that uses HepG2, a human liver cell line, with measurements taken at 24 hours after chemical dosing in a 24-well plate.ATG_RORb_TRANS is one of 30 assay component(s) measured or calculated from the ATG_TRANS assay. It is designed to make measurements of mRNA induction, a form of inducible reporter, as detected with fluorescence intensity signals by Reverse transcription polymerase chain reaction (RT-PCR) and Capillary electrophoresis technology.Data from the assay component ATG_RORb_TRANS was analyzed into 1 assay endpoint. This assay endpoint, ATG_RORb_TRANS, was analyzed in the positive analysis fitting direction relative to DMSO as the negative control and baseline of activity. Using a type of inducible reporter, measures of mRNA for gain-of-signal activity can be used to understand the reporter gene at the transcription factor-level as they relate to the gene RORB. Furthermore, this assay endpoint can be referred to as a primary readout, because this assay has produced multiple assay endpoints where this one serves a reporter gene function. To generalize the intended target to other relatable targets, this assay endpoint is annotated to the nuclear receptor intended target family, where the subfamily is orphan.
Human liver HepG2 cells are transiently transfected with multiple reporter transcription units (MRTUs) in 6-well plates using FuGene 6 reagent (Roche; 3 ml FuGene/1 mg DNA). The MRTU constructs are regulated by a cis-regulating element (promoter). […] A major difference between the CIS and TRANS system is that in CIS activities of endogenous TFs are measured, whereas the TRANS assay evaluates changes in activities of exogenous, chimeric NR-Gal4 proteins. […] At the end of 24 hour incubation, total RNA was isolated using TriZol reagent (Invitrogen). The isolated RNA is then reverse-transcribed using oligo(dT) primer and Mo-MLV reverse transcriptase (Invitrogen) with DNAse I (Ambion) treatment for 30 min. The one-tenth of the produced cDNA was amplified by PCR using Taq DNA polymerase (Invitrogen) and two reporter sequence-specific primers. The PCR products were fluorescently labeled by primer extension with 6-arboxyfluorescein (6-FAM) 5'-labeled reporter sequence-specific primer (2 min at 95 C, 20 s at 68 C and 10 min at 72 C) and these products were digested with 5U of HpaI (New England Biolabs) for 2h at 37 C. The fragments were purified using Qiaquick PCR columns (Qiagen), analyzed on an ABI 3130xL genetic analyzer (Applied Biosystems) with peak positions identified by using a set of X-rhodamine (ROX)-labeled MapMarker1000 molecular weight standards (BioVentures). The raw capillary electrophoresis data was processed using Attagraph software (Attagene).
`O=C(O)C(F)(F)C(F)(F)C(F)(F)C(F)(F)C(F)(F)C(F)(F)C(F)F` was tested, and the outcome was “inactive”.
For `O=C(O)CCC(F)(F)C(F)(F)C(F)(F)F`, the outcome was “inactive”.
With `O=C(Cl)C(F)(F)C(F)(F)C(F)(F)C(F)(F)C(F)(F)C(F)(F)C(F)(F)F` the outcome was “inactive”.
In the case of `NC(=O)C(F)(F)C(F)(F)C(F)(F)C(F)(F)C(N)=O`, the outcome is reported as “inactive”.
With `NC(=O)C(F)(F)C(F)(F)C(F)(F)C(F)(F)C(F)(F)C(F)(F)C(F)(F)F` the outcome was “inactive”.
For `CC(C)OC(=O)COc1ccc(Cl)cc1Cl`, the outcome was “inactive”.
For `C#CC(O)CCC` (stereo not given), the outcome was “inactive”.
For `CCCCCCCCCCCCCCCCC`, the outcome was “inactive”.
For `O=c1cccc[nH]1`, the outcome was “inactive”.
With `CCN(CC)c1ccc(C=O)cc1` the outcome was “inactive”.
With `Cc1ccc(O)c(-n2nc3ccccc3n2)c1` the outcome was “inactive”.
With `COC(F)(C(F)F)C(F)(F)F` (stereo not given) the outcome was “inactive”.
With `CCC(=O)OC(C)c1ccccc1` (stereo not given) the outcome was “inactive”.
With `Cc1ccc([N+](=O)[O-])c(C)c1` the outcome was “inactive”.
With `O=S(=O)(Cl)C(F)(F)C(F)(F)C(F)(F)C(F)(F)C(F)(F)C(F)(F)C(F)(F)C(F)(F)F` the outcome was “inactive”.
For `CN(N=O)C(=O)N[C@@H]1[C@@H](O)[C@H](O)[C@@H](CO)O[C@@H]1O`, the outcome was “inactive”.
In the case of `O=C(O)CCC(F)(F)C(F)(F)C(F)(F)C(F)(F)C(F)(F)C(F)(F)C(F)(F)F`, the outcome is reported as “inactive”.
`CCCCCC/C=C/CCCCCCCC(=O)O` was tested, and the outcome was “inactive”.
With `CSc1ccc(Cl)cc1` the outcome was “inactive”.
With `Nc1c(Br)cc([N+](=O)[O-])cc1Br` the outcome was “inactive”.
With `COc1ccccc1C=O` the outcome was “inactive”.
With `NC(=O)C(F)(F)C(F)(F)C(F)(F)C(F)F` the outcome was “inactive”.
`CCOCN(C(=O)CS(=O)(=O)O)c1c(C)cccc1CC` was tested, and the outcome was “inactive”.
With `Cc1cc(=O)[nH]c(C(C)C)n1` the outcome was “inactive”.
With `CCCCC(CC)COC(=O)c1ccc(N(C)C)cc1` (stereo not given) the outcome was “inactive”.
In the case of `O=c1[nH]cccc1O`, the outcome is reported as “inactive”.
With `OCC(O)CC(F)(F)C(F)(F)C(F)(F)C(F)(F)C(F)(F)C(F)(F)C(F)(F)C(F)(F)F` (stereo not given) the outcome was “inactive”.
`CC(C)C(=O)OCc1ccccc1` was tested, and the outcome was “inactive”.
`CC(C)OC=O` was tested, and the outcome was “inactive”.
`CCc1cccc(C)c1N(C(=O)C(=O)O)C(C)COC` (stereo not given) was tested, and the outcome was “inactive”.
In the case of `O=C=Nc1cccc2c(N=C=O)cccc12`, the outcome is reported as “inactive”.
With `C=CC(=O)OCC(F)(F)C(F)(F)C(F)(F)C(F)(F)C(F)(F)C(F)(F)C(F)(F)C(F)F` the outcome was “inactive”.
`CNS(=O)(=O)C(F)(F)C(F)(F)C(F)(F)C(F)(F)C(F)(F)C(F)(F)C(F)(F)C(F)(F)F` was tested, and the outcome was “inactive”.
In the case of `Cc1cc(O)c(C(C)(C)C)cc1C(C)(C)C`, the outcome is reported as “inactive”.
`C=CCOC(=O)CC(C)C` was tested, and the outcome was “inactive”.
For `CCc1cc(Cc2cc(CC)c(N)c(CC)c2)cc(CC)c1N`, the outcome was “inactive”.
In the case of `CC(C)(C)c1cc(CCC(=O)OCC(COC(=O)CCc2cc(C(C)(C)C)c(O)c(C(C)(C)C)c2)(COC(=O)CCc2cc(C(C)(C)C)c(O)c(C(C)(C)C)c2)COC(=O)CCc2cc(C(C)(C)C)c(O)c(C(C)(C)C)c2)cc(C(C)(C)C)c1O`, the outcome is reported as “inactive”.
For `Brc1ccccn1`, the outcome was “inactive”.
`O=S(=O)(O)CCC(F)(F)C(F)(F)C(F)(F)C(F)(F)C(F)(F)C(F)(F)C(F)(F)C(F)(F)F` was tested, and the outcome was “inactive”.
`O=C1C=CC(=O)N1c1ccc(Cc2ccc(N3C(=O)C=CC3=O)cc2)cc1` was tested, and the outcome was “inactive”.

Source: PubChem BioAssay (EPA / NIEHS)
